PubChem BioAssay (NCI)
Compounds without any hit were thinned out: in the full panel of roughly 83,000, 20% have a hit.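 Plates (96-well) were seeded with cells, treated with compound at one concentration, and incubated for 48 hours before percent growth was determined.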 Values without a mark were called inactive. Active and inactive are the calls of the source. The calls were made as follows: active = growth percent below 10; inactive = the rest.

Legend:
Experiment in all cases: NCI-60 one-dose screen, 48 h (100 = growth as untreated, 0 = no growth, -100 = all killed)
Conditions in all cases: 10 µM unless noted
NCI-H23 lung = system: NCI-H23 lung
NCI-H226 lung = system: NCI-H226 lung
NCI-H322M lung = system: NCI-H322M lung
HOP-62 NSCLC = system: HOP-62 NSCLC
NCI-H460 lung = system: NCI-H460 lung
HOP-92 NSCLC = system: HOP-92 NSCLC
NCI-H522 lung = system: NCI-H522 lung
786-0 renal = system: 786-0 renal
COLO 205 colon = system: COLO 205 colon
A549/ATCC NSCLC = system: A549/ATCC NSCLC

SMILES | growth (NCI-H23 lung) | growth (NCI-H226 lung) | growth (NCI-H322M lung) | growth (HOP-62 NSCLC) | growth (NCI-H460 lung) | growth (HOP-92 NSCLC) | growth (NCI-H522 lung) | growth (786-0 renal) | growth (COLO 205 colon) | growth (A549/ATCC NSCLC)
COc1ccc(-c2cc(-c3ccc(Nc4nc(Nc5ccccc5)nc(Nc5ccc(Cl)cc5)n4)cc3)nc(N)c2C#N)cc1 | -6.72% (active) | -60.9% (active) | 42.2% | -31.1% (active) | 24.6% | -67.6% (active) | -3.64% (active) | -81% (active) | 12.5% | 
CCNCCNc1cc(-c2ccc(C#N)cc2)c(C#N)c2nc3ccccc3n12 | 47.5% | 81.1% | 33.6% | 56.6% | -28.1% (active) | 63.3% | 31.8% | 28% |  | 
CCc1c(C(=O)N[C@@H]2c3cc(Cl)ccc3CC[C@@H]2O)[nH]c(C)c1C(C)=O | 100% | 76.5% | 91.2% | 72.1% | 33.6% | 84.1% | 65.9% | 89.3% |  | 
CN(C)CN1CCN(c2ccc3nc(-c4ccc5nc(-c6ccc(C(F)(F)F)cc6)[nH]c5c4)[nH]c3c2)CC1 | 55.6% | 64.2% | 87.1% | 57.6% | 10.6% | 75.8% | 42.1% | 78.5% |  | 
CNC(=O)c1cc(Oc2ccc3nc(Nc4cc(Cl)cc(Cl)c4)ccc3c2)ccn1 | 70.6% | 81.9% | 82.9% | 72.1% | 66.9% | 67.6% | 29.6% | 82.6% |  | 
Cc1cc(Cl)nc(N(CCCNc2ccnc3cc(Cl)ccc23)Cc2ccccn2)n1 | 33.6% | 65% | 68.7% | 64% | 48.7% | 30.6% | 40% | 47.4% |  | 
C=CC(=O)Nc1cccc(C)c1Nc1cc(-c2cccnc2Cc2c(C)c(OC)cc(OC)c2C)ncn1 | 54.4% | 46.1% | 50.7% | -38% (active) | 4.5% (active) | 22.8% | -17.4% (active) | 16% |  | 
Cc1nc(C)c(-c2nn3c(-c4cccc(F)c4)nnc3s2)s1 | 97.3% | 102% | 106% | 98.7% | 102% | 86.2% | 77.6% |  | 101% | 87%
C=C1C(=O)O[C@H]2[C@H]1CC/C(COC(=O)/C=C/C(=O)NCc1ccc(Cn3c(=O)sn(-c4ccccc4)c3=O)cc1)=C\CC[C@@]1(C)O[C@@H]21 | 49.7% | 14.5% | 89.9% | 85.5% | 91.9% | -53.7% (active) | -80.1% (active) | -19.1% (active) |  | 
O=C(NCc1cn(Cc2cccc(Oc3ccccc3)c2)nn1)c1cccnc1NCc1ccc(Cl)cc1 | 20.6% | 12.5% | 54.5% | 40.7% | 17.1% | 22.1% | 20.8% | 38% |  | 
O=C(/C=C/C12c3ccccc3C(c3ccccc31)C1C(=O)N(c3ccccc3)C(=O)C12)c1ccc(Cl)cc1 (configuration not stated) | 17.2% | -10% (active) | 35.3% | 23.5% | -17.5% (active) | 39.1% | 10.1% | 8.93% (active) |  | 
COc1cc(/C=C/C(=O)c2ccc(Nc3nc(Nc4ccccc4)nc(Nc4ccc(Cl)cc4)n3)cc2)cc(OC)c1OC | 15.5% | 39.2% | 73.3% | 52.7% | 50.5% | 1.92% (active) | 77.3% | -25.4% (active) |  | 
N=C(N)c1ccc(-c2ccc(-c3ccc(Cl)cc3Cl)o2)nc1 | 78% | 96.9% | 30.7% | 29.1% | -63.2% (active) | 77.4% | 30% | -22% (active) |  | 
CC[C@@H](C[C@H](CCO)c1ccccc1)c1cc2ccccc2o1 | 92.7% | 88% | 92.9% | 84.4% | 100% | 96.8% | 77.5% | 91% |  | 
COc1cccc(-c2nc3sccn3c2-c2ccnc(NCCNS(=O)(=O)c3c(Cl)cccc3Cl)c2)c1 | 60.2% | 57.4% | 87.4% | 88.4% | 61% | 43% | 60.5% | 62.6% |  | 
CCOc1ccc2nc(-c3cccc(OCC(=O)NC(C)C)c3)nc(Nc3ccc(-c4cn[nH]c4)cc3)c2c1 | 11.3% | 38.8% | -8.36% (active) | -36.3% (active) | -37.9% (active) | -27.9% (active) | -25.3% (active) | -12.5% (active) |  | 

SMILES | growth (NCI-H23 lung) | growth (NCI-H226 lung) | growth (NCI-H322M lung) | growth (HOP-62 NSCLC) | growth (NCI-H460 lung) | growth (HOP-92 NSCLC) | growth (NCI-H522 lung) | growth (786-0 renal) | growth (COLO 205 colon) | growth (A549/ATCC NSCLC)
CCCCn1c(=O)[nH]c(N)c(C(c2ccc(F)cc2)c2c(N)[nH]c(=O)n(CCCC)c2=O)c1=O | 77.5% | 77.7% | 74.8% | 77.4% | 51.6% | 82.4% | 51.6% |  | 59.9% | 69%
OCCCCc1nccc2c1[nH]c1ccccc12 | 98.8% | 90.7% | 88.9% | 95.3% | 104% | 104% | 117% | 102% |  | 
CC1=NN(c2cccc(Cl)c2)C(=O)/C1=C\c1cn(CC(O)CN2CCCCC2)c2ccccc12 (configuration not stated) | 97.8% | 96.8% | 103% | 73.6% | 44.8% | 56.3% | 71.9% |  | -58% (active) | 95.2%
COC(=O)[C@]12CC[C@@H](C)[C@H](C)[C@@H]1C1=CC[C@@H]3[C@@]4(C)C(C=O)=C[C@@](C)(CO)C4=CC[C@@]3(C)[C@]1(C)CC2 | 31.7% | 58.5% | 61.3% | 83.8% | 17.5% | 38% |  | 45.2% |  | 29.1%
CCNCCNc1cc(C2CCCC2)c(C#N)c2nc3ccccc3n12 | 69.6% | 46.1% | 23.7% | 33.9% | 2.84% (active) | 52.3% |  | 20% |  | 7.98% (active)
C[C@H]1[C@H]2C3=CC[C@@H]4[C@@]5(C)C/C(=C/c6ccncc6)C(=O)C(C)(C)[C@@H]5CC[C@@]4(C)[C@]3(C)CC[C@@]2(C(=O)N2CCN(C)CC2)CC[C@@H]1C | 93.2% | 85.5% | 78.2% | 74.7% | 68.3% | 42.8% |  | 81.4% |  | 63.9%
C[N+](C)(C)CCOC(OCC[N+](C)(C)C)(c1ccccc1)c1ccccc1 | 99.8% | 107% | 129% | 106% | 106% | 91% |  | 114% |  | 100%
CC(C)n1nc(C#Cc2cccc3cc(-c4cccc(C(F)(F)F)c4)ncc23)c2c(N)ncnc21 | 78.6% | 48.2% | 94.8% | 59.7% | 48.9% | 78% |  | 89% |  | 44.4%
NC(=S)N/N=C/C(=O)O | 99.3% | 96.2% | 77.5% | 85.9% | 99.6% | 81.8% |  | 104% |  | 92.2%
C=C1C(=O)O[C@H]2[C@H]1CC/C(COC(=O)NCc1ccc(Cn3c(=O)sn(CCCCl)c3=O)cc1)=C\CC[C@@]1(C)O[C@@H]21 | 70.8% | 58.7% | 88.8% | 87.2% | 101% | -53.8% (active) |  | 38.1% |  | 90.5%
Cn1cc(-c2ccc3nc(-c4ccc(CC(=O)Nc5cc(C(C)(C)C)no5)cc4)cnc3c2)cn1 | 41.8% [30 µM] | 30.8% [30 µM] | 26.7% [30 µM] | 61.3% [30 µM] | 21.1% [30 µM] | -3.39% [30 µM] (active) |  | 35.7% [30 µM] |  | 33.9% [30 µM]
COc1ccc(Nc2ncc(Br)c(NCCCNC(=O)C3CCC3)n2)cc1 | 31% | 21.8% | 43.1% | 10.9% | 19.4% | 40% |  | 24.3% |  | 19.8%
CN1CCN(c2ccc(Nc3ncc(Cl)c(NC[C@@H]4CCCO4)n3)cc2)CC1 | 15.8% | 8.99% (active) | 35.9% | 7.27% (active) | 13.2% | 3.21% (active) |  | 26% |  | 22.8%
CN(C)c1ccc(C#Cc2c(F)cccc2Cl)cc1 | 70.6% | 90.4% | 86.7% | 71.8% | 98.9% | 79.5% |  | 112% |  | 87.5%
COc1ccc(-c2nnc(-c3ccc4c(c3)nc(-c3ccccc3)n4C3CCCCC3)o2)cc1 | 62.5% | 46.4% | 87% | 50.5% | 64.4% | 57% |  | 77.5% |  | 50.3%
